# Measured values taken from PubChem BioAssay (EPA / NIEHS).
# Where “and” joins values, the source holds several entries; their conditions need not be identical. Identical values can stand only once. Records with an inconclusive call do not appear. Where a structure was tested more than once in an assay, its records may differ in their call. Calls of active or inactive are those of the source. How the source made its calls: active means hit-call score of the fitted dose curve at least 0.9, where 1 is the maximum; inconclusive means response in the unintended direction; inactive means score below 0.9.
# Columns and labels:
# [1] = target: Metabotropic glutamate receptor 1 (Rattus norvegicus) (UniProt P23385); test: NVS_GPCR_rmMGluR1: NovaScreen (NVS) G Protein-Coupled Receptor Assay for rat Glutamate Metabotropic Receptor 1 (MGluR1) (AID 2283305)
# Outline: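 Binding to native receptor from rat cerebellum extract, measured as displacement of a radioligand (scintillation counting, filter separation) after 1 hour. Compounds tested at 25 uM in duplicate, then titrated to a 50 uM maximum.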
# [2] = system: rabbit Platelet Activating Factor Receptor (PAF), gene 100354046; test: NVS_GPCR_rabPAF: NovaScreen (NVS) G Protein-Coupled Receptor Assay for rabbit Platelet Activating Factor Receptor (PAF) (AID 2283287)
# Outline: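 Rabbit platelet membrane preparation; radioligand displacement read by filter-based scintillation counting 1 h after dosing, loss of signal versus DMSO. Primary screen in duplicate at 25 uM, actives followed up in concentration series.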
# [3] = target: rat Adrenergic Receptor, Beta (Adrb), Non-selective Binding, Adrb1 (gene 24925) (UniProt P18090); test: NVS_GPCR_rAdrb_NonSelective: NovaScreen (NVS) G Protein-Coupled Receptor Assay for rat Adrenergic Receptor, Beta (Adrb), Non-selective Binding (AID 2283298)
# Outline: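 Rat cortical membranes incubated 1 h with beta-adrenergic radioligand and test chemical; bound ligand measured by filtration and scintillation counting. Screen at 25 uM duplicate, then concentration series with 50 uM maximum; loss of signal versus DMSO.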
# [4] = target: rat Adrenergic, Alpha 1, Non-selective Receptor (Adra1), Adra1a (gene 29412) (UniProt P43140); test: NVS_GPCR_rAdra1_NonSelective: NovaScreen (NVS) G Protein-Coupled Receptor Assay for rat Adrenergic, Alpha 1, Non-selective Receptor (Adra1) (AID 2283289)
# rat Adrenergic, Alpha 1, Non-selective Receptor (Adra1), Adra1a (gene 29412), sequence (P43140 whole entry, looked up): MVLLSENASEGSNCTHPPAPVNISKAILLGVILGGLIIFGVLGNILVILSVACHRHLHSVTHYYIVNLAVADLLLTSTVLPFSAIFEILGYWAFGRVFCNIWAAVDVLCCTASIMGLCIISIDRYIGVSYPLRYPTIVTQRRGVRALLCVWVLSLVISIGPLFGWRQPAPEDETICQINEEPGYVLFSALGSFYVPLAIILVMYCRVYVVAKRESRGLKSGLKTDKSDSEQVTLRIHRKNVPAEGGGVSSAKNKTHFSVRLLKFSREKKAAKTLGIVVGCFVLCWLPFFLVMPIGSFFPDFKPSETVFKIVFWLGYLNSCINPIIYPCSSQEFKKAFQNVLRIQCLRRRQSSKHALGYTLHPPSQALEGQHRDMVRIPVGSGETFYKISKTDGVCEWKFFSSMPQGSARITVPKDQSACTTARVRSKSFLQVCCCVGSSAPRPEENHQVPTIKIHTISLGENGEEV
# Outline: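 Chemicals first screened in duplicate at 25 uM, then actives tested in concentration series up to 50 uM. Binding measured as displacement of radioligand from rat forebrain membrane receptors, 1 h, filtration with scintillation readout; DMSO baseline.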
# [5] = target: human Vasopressin 1A Receptor (V1A), AVPR1A (gene 552) (UniProt P37288); test: NVS_GPCR_hV1A: NovaScreen (NVS) G Protein-Coupled Receptor Assay for human Vasopressin 1A Receptor (V1A) (AID 2283284)
# human Vasopressin 1A Receptor (V1A), AVPR1A (gene 552), sequence (P37288 whole entry, looked up): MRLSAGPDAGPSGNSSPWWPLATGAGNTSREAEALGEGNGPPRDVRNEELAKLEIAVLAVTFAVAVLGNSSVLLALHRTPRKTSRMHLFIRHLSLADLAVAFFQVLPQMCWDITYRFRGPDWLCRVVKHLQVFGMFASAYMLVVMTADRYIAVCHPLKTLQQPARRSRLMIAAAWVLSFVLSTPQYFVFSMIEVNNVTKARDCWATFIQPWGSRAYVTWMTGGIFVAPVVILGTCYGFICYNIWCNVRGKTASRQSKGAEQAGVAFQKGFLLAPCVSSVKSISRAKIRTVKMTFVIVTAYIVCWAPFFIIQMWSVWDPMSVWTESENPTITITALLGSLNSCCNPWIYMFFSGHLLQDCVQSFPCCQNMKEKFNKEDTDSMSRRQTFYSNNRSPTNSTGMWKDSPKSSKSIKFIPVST
# Outline: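 Single-concentration duplicate screen at 25 uM, with concentration-response follow-up (top 50 uM) for actives. The assay measured displacement of a radioligand from human platelet-derived receptor after 1.5 h, detected by filtration and scintillation counting.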
# [6] = target: guinea pig Bradykinin Receptor B2 (BK2), BDKRB2 (gene 100135486) (UniProt O70526); test: NVS_GPCR_gBK2: NovaScreen (NVS) G Protein-Coupled Receptor Assay for guinea pig Bradykinin Receptor B2 (BK2) (AID 2283292)
# guinea pig Bradykinin Receptor B2 (BK2), BDKRB2 (gene 100135486), sequence (O70526 whole entry, looked up): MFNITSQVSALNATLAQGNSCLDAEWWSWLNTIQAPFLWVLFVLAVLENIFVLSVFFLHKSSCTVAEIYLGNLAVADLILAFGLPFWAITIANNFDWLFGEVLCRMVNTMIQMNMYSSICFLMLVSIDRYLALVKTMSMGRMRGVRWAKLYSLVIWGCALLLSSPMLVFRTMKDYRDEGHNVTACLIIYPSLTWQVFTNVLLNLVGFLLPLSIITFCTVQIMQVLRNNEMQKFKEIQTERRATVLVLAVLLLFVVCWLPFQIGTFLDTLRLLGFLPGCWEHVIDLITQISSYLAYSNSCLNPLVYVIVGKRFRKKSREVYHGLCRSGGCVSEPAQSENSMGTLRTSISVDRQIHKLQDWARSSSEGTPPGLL
# Outline: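 Guinea pig ileum membrane preparation incubated 1 h with radioligand and test chemical; bound counts measured after filtration. Primary duplicate screening at 25 uM, then singleton concentration series with a 50 uM top dose; DMSO as baseline.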
# [7] = target: guinea pig Serotonin, 5-Hydroxytryptamine Receptor 4 (5HT4), HTR4 (gene 100135548) (UniProt O70528); test: NVS_GPCR_g5HT4: NovaScreen (NVS) G Protein-Coupled Receptor Assay for guinea pig Serotonin, 5-Hydroxytryptamine Receptor 4 (5HT4) (AID 2283294)
# guinea pig Serotonin, 5-Hydroxytryptamine Receptor 4 (5HT4), HTR4 (gene 100135548), sequence (O70528 whole entry, looked up): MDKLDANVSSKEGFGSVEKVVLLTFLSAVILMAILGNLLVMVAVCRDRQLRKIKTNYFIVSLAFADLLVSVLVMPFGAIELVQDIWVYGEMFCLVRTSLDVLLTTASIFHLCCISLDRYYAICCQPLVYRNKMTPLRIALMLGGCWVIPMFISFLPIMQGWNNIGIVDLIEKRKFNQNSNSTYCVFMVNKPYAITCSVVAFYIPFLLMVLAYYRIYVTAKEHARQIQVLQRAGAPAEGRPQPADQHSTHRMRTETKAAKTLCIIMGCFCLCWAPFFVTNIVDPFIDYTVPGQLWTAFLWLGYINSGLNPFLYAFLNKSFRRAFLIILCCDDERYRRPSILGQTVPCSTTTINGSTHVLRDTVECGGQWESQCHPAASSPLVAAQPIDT
# Outline: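 Compounds first screened in duplicate at 25 uM, actives followed up in concentration series. Binding measured as displacement of specific radioligand from guinea pig striatal membranes, 1 h, filter-based scintillation read-out versus DMSO baseline.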
# [8] = target: rat Adrenergic Receptor, Alpha 2 (Adra2), Non-selective Binding, Adra2a (gene 25083) (UniProt P22909); test: NVS_GPCR_rAdra2_NonSelective: NovaScreen (NVS) G Protein-Coupled Receptor Assay for rat Adrenergic Receptor, Alpha 2 (Adra2), Non-selective Binding (AID 2283299)
# rat Adrenergic Receptor, Alpha 2 (Adra2), Non-selective Binding, Adra2a (gene 25083), sequence (P22909 whole entry, looked up): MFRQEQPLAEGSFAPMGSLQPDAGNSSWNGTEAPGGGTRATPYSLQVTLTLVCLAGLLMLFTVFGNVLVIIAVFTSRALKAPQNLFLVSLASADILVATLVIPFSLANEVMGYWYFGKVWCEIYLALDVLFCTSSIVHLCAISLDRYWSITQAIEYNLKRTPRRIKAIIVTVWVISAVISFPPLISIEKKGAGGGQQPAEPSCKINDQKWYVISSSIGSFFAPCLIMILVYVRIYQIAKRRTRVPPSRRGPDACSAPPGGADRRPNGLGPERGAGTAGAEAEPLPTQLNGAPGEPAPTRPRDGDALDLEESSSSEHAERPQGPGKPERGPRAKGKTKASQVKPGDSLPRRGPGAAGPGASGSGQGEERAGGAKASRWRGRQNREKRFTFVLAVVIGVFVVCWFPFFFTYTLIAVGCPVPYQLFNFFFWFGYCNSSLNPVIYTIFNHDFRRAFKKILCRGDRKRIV
# Outline: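 Filter-based scintillation counting of radioligand binding to rat cortical membrane receptors, measured 1.25 hours post-dosing; loss of signal versus DMSO indicates displacement. Initial single-concentration duplicate at 25 uM, then concentration series.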
# [9] = target: human Opioid Receptor Delta 1 (Opiate D1), OPRD1 (gene 4985) (UniProt P41143); test: NVS_GPCR_hOpiate_D1: NovaScreen (NVS) G Protein-Coupled Receptor Assay for human Opioid Receptor Delta 1 (Opiate D1) (AID 2283280)
# human Opioid Receptor Delta 1 (Opiate D1), OPRD1 (gene 4985), sequence (P41143 whole entry, looked up): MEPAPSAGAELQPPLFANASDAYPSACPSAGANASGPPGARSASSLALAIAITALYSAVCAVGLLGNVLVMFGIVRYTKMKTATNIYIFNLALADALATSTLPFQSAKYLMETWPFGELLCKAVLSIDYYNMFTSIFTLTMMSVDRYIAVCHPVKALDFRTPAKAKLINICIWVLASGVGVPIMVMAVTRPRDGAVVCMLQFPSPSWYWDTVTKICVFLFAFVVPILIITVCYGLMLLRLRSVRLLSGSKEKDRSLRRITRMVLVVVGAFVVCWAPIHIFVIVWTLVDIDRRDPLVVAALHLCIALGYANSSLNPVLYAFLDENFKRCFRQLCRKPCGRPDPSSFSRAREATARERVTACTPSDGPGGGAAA
# Outline: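 Membrane preparations from CHO cells bearing the human receptor were incubated 1 h with test chemical, and bound radioligand was counted after filtration. Actives from 25 uM duplicate screening were retested in concentration-response.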
# [10] = target: human Thromboxane A2 Receptor (TXA2), TBXA2R (gene 6915) (UniProt P21731); test: NVS_GPCR_hTXA2: NovaScreen (NVS) G Protein-Coupled Receptor Assay for human Thromboxane A2 Receptor (TXA2) (AID 2283282);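 further: actives reduce bound radioligand signal relative to DMSO baseline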
# human Thromboxane A2 Receptor (TXA2), TBXA2R (gene 6915), sequence (P21731 whole entry, looked up): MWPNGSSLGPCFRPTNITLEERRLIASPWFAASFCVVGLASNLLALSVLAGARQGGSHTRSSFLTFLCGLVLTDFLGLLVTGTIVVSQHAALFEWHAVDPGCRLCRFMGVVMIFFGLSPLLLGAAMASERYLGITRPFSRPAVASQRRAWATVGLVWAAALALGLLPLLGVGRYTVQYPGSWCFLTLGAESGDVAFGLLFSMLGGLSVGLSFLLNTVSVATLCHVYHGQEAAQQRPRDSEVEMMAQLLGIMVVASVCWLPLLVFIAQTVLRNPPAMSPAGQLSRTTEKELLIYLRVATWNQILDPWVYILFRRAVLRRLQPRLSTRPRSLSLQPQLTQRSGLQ
# Outline: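 Human platelet-derived receptor preparation incubated with test chemical and radiolabelled ligand for 1 hour, cell-free. Bound label was separated by filtration and counted; displacement relative to DMSO controls gave activity, screened at 25 uM, then titrated.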
# [11] = system: 5-hydroxytryptamine receptor 2C (pig); test: NVS_GPCR_p5HT2C: NovaScreen (NVS) G Protein-Coupled Receptor Assay for pig Serotonin, 5-Hydroxytryptamine Receptor 2C (5HT2C) (AID 2283288)
# Outline: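 Radioligand displacement on membranes from pig choroid plexus, detected by filter scintillation counting after 1 h. Tested first at a single 25 uM in duplicate, then in concentration-response for actives; DMSO served as baseline.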
# [12] = target: mouse Cholecystokinin, CCK2 Receptor (CCKB), Cckbr (gene 12426) (UniProt P56481); test: NVS_GPCR_mCKKBCentral: NovaScreen (NVS) G Protein-Coupled Receptor Assay for mouse Cholecystokinin, CCK2 Receptor (CCKB) (AID 2283293)
# mouse Cholecystokinin, CCK2 Receptor (CCKB), Cckbr (gene 12426), sequence (P56481 whole entry, looked up): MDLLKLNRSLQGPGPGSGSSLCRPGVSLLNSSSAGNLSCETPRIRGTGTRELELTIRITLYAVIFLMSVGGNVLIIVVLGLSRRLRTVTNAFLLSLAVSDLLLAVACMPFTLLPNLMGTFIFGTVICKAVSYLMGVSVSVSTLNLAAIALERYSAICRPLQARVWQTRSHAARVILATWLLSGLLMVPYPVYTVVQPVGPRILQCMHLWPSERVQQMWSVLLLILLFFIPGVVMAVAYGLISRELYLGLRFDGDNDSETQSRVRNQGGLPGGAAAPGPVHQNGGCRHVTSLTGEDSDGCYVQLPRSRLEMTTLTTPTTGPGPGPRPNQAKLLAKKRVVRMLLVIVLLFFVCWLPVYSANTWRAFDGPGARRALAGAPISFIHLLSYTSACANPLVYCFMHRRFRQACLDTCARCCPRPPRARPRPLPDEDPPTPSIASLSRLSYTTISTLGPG
# Outline: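 Mouse forebrain membrane preparation incubated 2 h with chemical and radioligand; bound radioactivity counted after filtration. Single-concentration duplicate screen at 25 uM, then concentration series to 50 uM max for hits, DMSO as baseline.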
# Adra2b (gene 24174) = Adra2b (gene 24174) (UniProt P19328); test: NVS_GPCR_rmAdra2B: NovaScreen (NVS) G Protein-Coupled Receptor Assay for hybird cells Adrenergic, Alpha 2B Receptor (Adra2B) (AID 2283306)
# Adra2b (gene 24174), sequence (P19328 whole entry, looked up): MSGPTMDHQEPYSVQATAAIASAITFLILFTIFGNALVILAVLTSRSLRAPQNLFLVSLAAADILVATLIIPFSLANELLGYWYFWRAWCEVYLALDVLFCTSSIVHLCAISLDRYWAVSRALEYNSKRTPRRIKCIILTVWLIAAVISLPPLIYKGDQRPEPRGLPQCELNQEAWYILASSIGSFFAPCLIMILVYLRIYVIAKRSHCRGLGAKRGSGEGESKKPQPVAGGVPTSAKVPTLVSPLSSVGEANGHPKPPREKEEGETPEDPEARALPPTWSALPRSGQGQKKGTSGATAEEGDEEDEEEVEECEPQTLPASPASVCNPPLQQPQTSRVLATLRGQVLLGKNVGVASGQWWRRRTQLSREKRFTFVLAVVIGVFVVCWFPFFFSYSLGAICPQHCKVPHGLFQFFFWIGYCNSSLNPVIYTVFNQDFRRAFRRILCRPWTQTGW
# Outline: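 Compounds screened first at 25 uM in duplicate, with actives followed up in concentration-response; specific radioligand displacement from hybrid neuroglioma/blastoma cell membrane preparations measured by filter scintillation counting after 1 h, normalized to DMSO.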
# [13] = target: rat Adrenergic, Alpha 1A Receptor (Adra1A), Adra1a (gene 29412) (UniProt P43140); test: NVS_GPCR_rAdra1A: NovaScreen (NVS) G Protein-Coupled Receptor Assay for rat Adrenergic, Alpha 1A Receptor (Adra1A) (AID 2283296)
# Outline: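 Filter radiodetection after 1 h competitive binding on CEC-pretreated rat cortical membranes. Duplicate single-point screening at 25 uM; active chemicals retested across concentration series.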
# [14] = target: rat Neurokinin-1 Receptor (NK1), Tacr1 (gene 24807) (UniProt P14600); test: NVS_GPCR_rNK1: NovaScreen (NVS) G Protein-Coupled Receptor Assay for rat Neurokinin-1 Receptor (NK1) (AID 2283309)
# rat Neurokinin-1 Receptor (NK1), Tacr1 (gene 24807), sequence (P14600 whole entry, looked up): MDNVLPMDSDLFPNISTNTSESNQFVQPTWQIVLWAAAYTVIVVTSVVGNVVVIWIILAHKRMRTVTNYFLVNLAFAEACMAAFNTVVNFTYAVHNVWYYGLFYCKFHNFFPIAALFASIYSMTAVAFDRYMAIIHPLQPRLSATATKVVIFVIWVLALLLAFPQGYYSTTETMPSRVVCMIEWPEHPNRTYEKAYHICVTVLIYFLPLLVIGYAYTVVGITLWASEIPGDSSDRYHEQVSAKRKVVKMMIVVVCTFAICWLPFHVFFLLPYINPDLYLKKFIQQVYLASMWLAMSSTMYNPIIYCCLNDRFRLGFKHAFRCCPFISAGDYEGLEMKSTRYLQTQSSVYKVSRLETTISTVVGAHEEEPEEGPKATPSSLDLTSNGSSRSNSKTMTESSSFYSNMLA
# Outline: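 Competitive radioligand binding to NK1 in rat submaxillary membranes, 1 h incubation, filtration and scintillation read-out. Compounds first screened at 25 uM in duplicate, then concentration-response for actives; signal loss relative to DMSO.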
# [15] = target: rat Histamine Receptor (H3), Hrh3 (gene 85268) (UniProt Q9QYN8); test: NVS_GPCR_rH3: NovaScreen (NVS) G Protein-Coupled Receptor Assay for rat Histamine Receptor (H3) (AID 2283303)
# Outline: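 Filter-binding radioligand competition on rat forebrain membranes, 1 h incubation; compounds screened at 25 µM in duplicate and followed in concentration series to 50 µM, loss of bound signal vs DMSO.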
# [16] = target: rat Serotonin, 5-Hydroxytryptamine Receptor 1 (5HT1), Non-Selective Binding, Htr1a (gene 24473) (UniProt P19327); test: NVS_GPCR_r5HT1_NonSelective: NovaScreen (NVS) G Protein-Coupled Receptor Assay for rat Serotonin, 5-Hydroxytryptamine Receptor 1 (5HT1), Non-Selective Binding (AID 2283286)
# rat Serotonin, 5-Hydroxytryptamine Receptor 1 (5HT1), Non-Selective Binding, Htr1a (gene 24473), sequence (P19327 whole entry, looked up): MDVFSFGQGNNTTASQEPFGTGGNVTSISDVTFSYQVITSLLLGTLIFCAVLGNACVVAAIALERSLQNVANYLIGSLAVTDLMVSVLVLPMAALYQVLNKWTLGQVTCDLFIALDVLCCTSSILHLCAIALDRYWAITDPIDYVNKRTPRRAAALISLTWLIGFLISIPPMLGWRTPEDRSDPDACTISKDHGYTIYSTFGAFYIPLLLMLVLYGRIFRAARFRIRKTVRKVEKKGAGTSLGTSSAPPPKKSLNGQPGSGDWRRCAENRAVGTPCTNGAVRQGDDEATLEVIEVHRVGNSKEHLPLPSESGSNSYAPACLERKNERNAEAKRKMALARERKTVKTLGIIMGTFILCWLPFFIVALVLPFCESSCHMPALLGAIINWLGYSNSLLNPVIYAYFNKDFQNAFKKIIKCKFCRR
# Outline: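 Binding of a radioligand to rat cortex membranes is read by filtration and scintillation counting after 1 h. Compounds were screened at 25 uM in duplicate. Actives were then titrated to a top of 50 uM. DMSO is the baseline.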
# [17] = target: rat Gamma-Aminobutyric Acid Type B Receptor (GABBR), Gabbr1 (gene 81657) (UniProt Q9Z0U4); test: NVS_GPCR_rGABBR: NovaScreen (NVS) G Protein-Coupled Receptor Assay for rat Gamma-Aminobutyric Acid Type B Receptor (GABBR) (AID 2283301)
# Outline: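 Rat cortical membrane preparation, competitive radioligand binding for 1 h with filtration and scintillation readout. Actives from duplicate single-point 25 uM screening proceeded to concentration series with 50 uM top concentration.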
# [18] = target: human Orphanin, Opioid Related Nociceptin Receptor 1 (ORL1), OPRL1 (gene 4987) (UniProt P41146); test: NVS_GPCR_hORL1: NovaScreen (NVS) G Protein-Coupled Receptor Assay for human Orphanin, Opioid Related Nociceptin Receptor 1 (ORL1) (AID 2283283)
# Outline: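 Cell-free binding using HEK293-derived receptor protein: radioligand displacement measured by filter scintillation 1 hour after dosing. Primary testing at 25 uM in duplicate, followed by singleton concentration series up to 50 uM; DMSO served as negative control.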
# [19] = target: human Purinergic Receptor P2Y, P2RY1 (gene 5028) (UniProt P47900); test: NVS_GPCR_hPY2: NovaScreen (NVS) G Protein-Coupled Receptor Assay for human Purinergic Receptor P2Y (AID 2283281)
# human Purinergic Receptor P2Y, P2RY1 (gene 5028), sequence (P47900 whole entry, looked up): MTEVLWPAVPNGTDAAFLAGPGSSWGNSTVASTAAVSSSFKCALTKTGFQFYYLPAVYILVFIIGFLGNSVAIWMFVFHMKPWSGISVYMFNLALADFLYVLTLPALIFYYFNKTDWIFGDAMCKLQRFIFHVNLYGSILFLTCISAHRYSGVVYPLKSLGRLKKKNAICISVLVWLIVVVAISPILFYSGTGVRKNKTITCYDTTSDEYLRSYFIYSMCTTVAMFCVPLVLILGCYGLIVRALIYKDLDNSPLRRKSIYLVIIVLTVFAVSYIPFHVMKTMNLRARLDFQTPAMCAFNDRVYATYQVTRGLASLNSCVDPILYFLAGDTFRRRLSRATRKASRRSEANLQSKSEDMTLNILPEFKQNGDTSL
# Outline: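 Filtration scintillation readout of radioligand displacement on U937 extract, measured 1 h post-dosing. Single 25 uM duplicate screen, then singleton concentration series to 50 uM for chemicals passing threshold; DMSO as baseline.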
smiles,measurement,setting,value
CCCCOCCOCCOCc1cc2c(cc1CCC)OCO2,outcome,[1],inactive
CC(C)(C)[C@@H](O)[C@@H](Cc1ccc(Cl)cc1)n1cncn1,outcome,[2],inactive
COC(=O)c1c(Cl)nn(C)c1S(=O)(=O)NC(=O)Nc1nc(OC)cc(OC)n1,outcome,[2],inactive
CCOC(=O)[C@H](C)Oc1ccc(Oc2nc3ccc(Cl)cc3o2)cc1,outcome,[3],inactive
COC(=O)c1ccc(CNS(C)(=O)=O)cc1S(=O)(=O)NC(=O)Nc1nc(OC)cc(OC)n1,outcome,[4],inactive
S=C([S-])NCCNC(=S)[S-].[Mn+2],outcome,[5],inactive
same,outcome,[2],inactive
same,AC50,[6],30.5 µM (active)
same,AC50,[7],25 µM (active)
same,outcome,[8],inactive
CC(C)(c1ccc(O)cc1)c1ccc(O)cc1,AC50,[9],11.2 µM (active)
same,AC50,[10],10.3 µM (active) and 5.04 µM (active)
same,outcome,[10],inactive
same,AC50,[11],18.6 µM (active) and 19 µM (active)
same,AC50,[12],31.2 µM (active) and 19.2 µM (active) and 16.3 µM (active)
same,AC50,[7],10.4 µM (active) and 24.2 µM (active) and 15.1 µM (active)
same,outcome,[8],inactive
same,outcome,Adra2b (gene 24174),inactive
C=CCOC(Cn1ccnc1)c1ccc(Cl)cc1Cl (stereo not given),AC50,[9],4.96 µM (active)
same,AC50,[7],5.39 µM (active)
same,AC50,[13],17.3 µM (active)
same,AC50,Adra2b (gene 24174),6.96 µM (active)
same,AC50,[14],37.8 µM (active)
CCCOC(=O)NCCCN(C)C,AC50,[15],18.1 µM (active)
Oc1ccc(C(c2ccc(O)cc2)C(Cl)(Cl)Cl)cc1,AC50,[9],5.12 µM (active)
same,outcome,[4],inactive
same,AC50,[7],2.7 µM (active)
same,AC50,[14],39.4 µM (active)
CCCOC(=O)c1ccc(C(=O)OCCC)nc1,outcome,[6],inactive
O=C(c1ccc(O)cc1O)c1ccc(O)cc1O,AC50,[9],18.5 µM (active)
same,AC50,[11],17.4 µM (active)
same,outcome,[1],inactive
CN(C)C(=O)Nc1ccc(Cl)c(Cl)c1,AC50,[10],9.69 µM (active)
C#C[C@]1(O)CC[C@H]2[C@@H]3CCC4=CC(=O)CC[C@@H]4[C@H]3CC[C@@]21CC,outcome,[14],inactive
S=C(S)NCCNC(=S)S.[Mn+2].[S-]C([S-])=NCCN=C([S-])[S-].[Zn+2],outcome,[9],inactive
same,outcome,[5],inactive
same,outcome,[16],inactive
same,outcome,[2],inactive
same,AC50,[6],9.72 µM (active) and 9.3 µM (active) and 26.6 µM (active)
same,AC50,[7],31.1 µM (active)
same,outcome,[7],inactive
same,AC50,[8],12.5 µM (active) and 15.4 µM (active)
same,outcome,[8],inactive
C[C@]12CC[C@@H]3c4ccc(O)cc4C[C@@H](CCCCCCCCCS(=O)CCCC(F)(F)C(F)(F)F)[C@H]3[C@@H]1CC[C@@H]2O (stereo not given in full),outcome,[14],inactive
COC(=O)CSc1cc(N=c2sc(=O)n3n2CCCC3)c(F)cc1Cl,outcome,[16],inactive
same,outcome,[4],inactive
COC(=O)c1cccc(C)c1S(=O)(=O)NC(=O)Nc1nc(OCC(F)(F)F)nc(N(C)C)n1,AC50,[5],1.32 µM (active)
CC(=O)S[C@@H]1CC2=CC(=O)CC[C@]2(C)[C@H]2CC[C@@]3(C)[C@@H](CC[C@@]34CCC(=O)O4)[C@H]12,AC50,[9],4.42 µM (active)
COC(=O)c1ccccc1S(=O)(=O)NC(=O)Nc1nc(OC(F)F)cc(OC(F)F)n1,outcome,[17],inactive
CC(C)CCCCCCc1ccc(O)cc1,outcome,[9],inactive
C[C@]12C[C@H](O)[C@H]3[C@@H](CCC4=CC(=O)CC[C@@]43C)[C@@H]1CC[C@@H]2C(=O)CO,AC50,[18],39 µM (active)
same,outcome,Adra2b (gene 24174),inactive
CCC(O)=C1C(=O)CC(C(=O)O)CC1=O (stereo not given),outcome,[2],inactive
O=C(O)c1ccccc1,outcome,[19],inactive
same,outcome,[5],inactive
